Screening results deposited in PubChem BioAssay by National Center for Advancing Translational Sciences (NCATS).
Compounds with a hit are over-represented: about 2.3% of the library has one in this group of screens.
TRPV1 potentiator – potentiators of human vanilloid receptor 1 (TRPV1) | Q8NER1 | potentiation, % at 8.33 µM | 0.02% of 320,000 active | TRPV1-expressing cells, Fluo-8 calcium influx, capsaicin EC20 potentiation; in the data active = potentiation above about 80%; inconclusive = between about 30% and that limit; also: 0% is about no effect
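Fluo-8 calcium influx in TRPV1-expressing cells, kinetic read (ex 480/em 520 nm). Compound added and read 3 min for agonist activity, followed by capsaicin at EC20 final and 2 min further read for enhancement.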
ELG1 repair inh – inhibitors of ELG1-dependent DNA repair in HEK293T cells | HEK293T ELG1-luciferase reporter, luminescence, 16 h; DNA damage induced by 5-fluorouridine | Potency, µM (series often up to 46.1 µM), for the others: top-dose activity change, negative = inhibition, actives largely listed as inhibitors | 2.3% of 330,000 active | AID 504467; also: potency is read from the fitted curve at half-maximal effect; % is scaled to controls: 0 for no effect and ±100 for the full control effect; nearly all actives have a fitted effect of over 55% in size
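5-Fluorouridine DNA damage + compound/DMSO, 2,000 cells/well, 16 h, 37 °C/5% CO2. ONE-Glo, 30 min RT, luminescence. Readout = decrease in reporter signal.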
Giardia killer – Giardia lamblia killing. Giardia lamblia trophozoite viability. activity change, % at 7.66 µM, hits read low. 0.15% of 340,000 active; in the data active = activity change below about -80%; inconclusive = between about -30% and that limit;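 also: parasites exposed to compound for two days anaerobically before the ATP read; % is scaled to controls: 0 for no effect and ±100 for the full control effect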
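Giardia lamblia trophozoites (100 cells/well) were incubated with compounds for 48 h at 37 deg C under anaerobic conditions. Viability was read as ATP content by one-step luminescence after 15-30 min at room temperature.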
FUS yeast rescue – FUS proteinopathy suppression in yeast | S. cerevisiae FUS-expressing, growth rescue, OD600, 24 h | 0.24% of 390,000 active | Potency, µM (series often up to 76.6 µM), usual class: activators;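 also: potency is read from the fitted curve at half-maximal effect; plate controls were DMSO vehicle for no effect and reference control for full effect; nearly all actives have a fitted effect of over 55% in size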
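Quantitative HTS measuring growth restoration of FUS-toxic yeast. Galactose-induced cells (OD 0.005) were exposed 24hr at 30C to compounds at several concentrations, then absorbance at 600 nm was recorded.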
TRPV1 ag – activates the human vanilloid receptor TRPV1; activation, % at 8.33 µM; 0.19% of 320,000 active; AID 540275; TRPV1-expressing cells, Fluo-8 calcium influx, agonist mode; Q8NER1; in the data active = activation above about 80%; inconclusive = between about 30% and that limit; also: 0% is about no effect
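Fluo-8 calcium influx in TRPV1-expressing cells, kinetic read (ex 480/em 520 nm). Compound added and read 3 min for agonist activity, followed by capsaicin at EC20 final and 2 min further read for enhancement.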
ELG1 FLuc counter – luciferase inhibition in cell-free luciferin readout for ELG1 hits | shares compounds with ELG1 repair inh | cell-free firefly luciferase luminescence counter-screen, ViewLux | Potency, µM (doses to about 46.1 µM), without a hit: at the highest dose activity change, negative = inhibition, hits mostly inhibitors | 3% of 350 active | AID 624247; also: potency is read from the fitted curve at half-maximal effect; % is scaled to controls: 0 for no effect and ±100 for the full control effect
ELG1-Luc inh – human ELG1 repair inhibition, luciferase-tagged ELG1 confirmation. HEK293T ELG1-luciferase levels, luminescence; cells co-treated with 5-fluorouridine. Potency, µM (doses to about 46.1 µM), for inactives: top-dose activity change, negative = inhibition, most hits filed as inhibitors. 68% of 670 active. shares compounds with ELG1 repair inh. AID 624248; also: potency is read from the fitted curve at half-maximal effect; % is scaled to controls: 0 for no effect and ±100 for the full control effect; nearly all actives have a fitted effect of over 55% in size
ELG1 MMS Luc – MMS-stimulated human ELG1 repair inhibition, confirmed; shares compounds with ELG1 repair inh; HEK293T luciferase-tagged ELG1 level, MMS stimulated; Potency, µM (highest dose often 46.1 µM), inactives show at the highest dose activity change, negative = inhibition, usual class: inhibitors; 53% of 670 active; AID 624249; also: potency is read from the fitted curve at half-maximal effect; % is scaled to controls: 0 for no effect and ±100 for the full control effect; nearly all actives have a fitted effect of over 60% in size
ELG1 5-FU – confirmation of ELG1 repair inhibitors: viability with 5FU | shares compounds with ELG1 repair inh | cell viability with 5-FU, ELG1-dependent repair | Potency, µM (highest dose often 46.1 µM), inactives show top-dose activity change, negative = viability loss, hits mostly cytotoxic | 670 tested, under 10 active | AID 624250;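 also: ELG1-luc HEK293T cells cotreated with 5-fluorouridine at 10 µM final; potency is read from the fitted curve at half-maximal effect; viability measured 16 h after compound addition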
ELG1 MMS cell – confirmation of ELG1 repair inhibitors: viability with MMS | shares compounds with ELG1 repair inh | Cell viability with MMS, ELG1-dependent DNA repair | Potency, µM (titrated, usually from 46.1 µM), for the others: at the highest dose activity change, negative = viability loss, actives largely listed as cytotoxic | 33% of 670 active | AID 624251;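 also: ELG1-luc HEK293T cells co-treated with 10 µM MMS; potency is read from the fitted curve at half-maximal effect; viability read 16 h after compound addition; % is scaled to controls: 0 for no effect and ±100 for the full control effect; nearly all actives have a fitted effect of over 60% in size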
Cell viab unstim – affects unstimulated cell viability, ELG1 hit counter-screen; shares compounds with ELG1 repair inh; cell viability counter-screen, unstimulated, luminescence; Potency, µM (top dose mostly 45.9 µM), without a hit: at the top dose activity change, negative = loss of viability, usual class: cytotoxic; 8% of 900 active; AID 624252;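 also: potency is read from the fitted curve at half-maximal effect; compound exposure lasted 16 hours before reading; % is scaled to controls: 0 for no effect and ±100 for the full control effect; nearly all actives have a fitted effect of over 55% in size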
FLuc enzyme – firefly luciferase inhibition counter-screen | 10% of 350 active | purified firefly luciferase, luminescence counter-screen | shares compounds with ELG1 repair inh | Potency, µM (series often up to 57.5 µM), for the others: at the top dose activity, negative = inhibition, hits mostly inhibitors | AID 624253; also: potency is read from the fitted curve at half-maximal effect; % is scaled to controls: 0 for no effect and ±100 for the full control effect
Numbers without * were called inactive; i = inactive; ? = inconclusive; . = not tested or not shown. Unless noted, calls follow the shape of the dose curve; as a rule, active = well fitted curve in the direction sought with a large enough effect; inconclusive = small, poorly fitted or top-dose-only effect, or another doubt; inactive = no such curve, though single readings can be large; an effect the other way counts as inactive or inconclusive.

SMILES	TRPV1 potentiator	ELG1 repair inh	Giardia killer	FUS yeast rescue	TRPV1 ag	ELG1-Luc inh	ELG1 MMS Luc	ELG1 5-FU	ELG1 MMS cell	Cell viab unstim	others
CN1CCN(c2nc(-c3ccncc3)nc3ccccc23)CC1	3	-16%	0	i	-1	?	?	-16%	-5%	?	ELG1 FLuc counter=18%;FLuc enzyme=0%
O=C(NNc1c(F)c(F)cc(F)c1F)c1ccco1	.	9%	-15	i	.	.	.	.	.	.
COc1ccccc1OCC(=O)Nc1ccc(N2CCCCC2)cc1	12	4%	-21	i	4	.	.	.	.	.
Cc1oc2ccc(O)c(CN(C)Cc3ccccc3)c2c1C(=O)Nc1cccc(Cl)c1C	.	.	.	i	.	.	.	.	.	.
CC(NC(=O)C1CCCC1)C1CC2CCC1C2 (stereo not drawn)	?	4.1µM*	-9	.	-13	20%	?	4%	-5%	9%
CCCCCn1c(=O)[nH]c2cc(C(=O)N3CCN(Cc4ccc5c(c4)OCO5)CC3)ccc2c1=O	12	0.46µM*	37	i	3	?	0.22µM*	-6%	0.22µM*	?	ELG1 FLuc counter=-18%;FLuc enzyme=-12%
CCc1ccccc1Nc1nn2c(=O)c3ccc(C(=O)NC(C)c4ccccc4)cc3nc2s1 (stereo not drawn)	.	.	.	i	.	.	.	.	.	.
CC(C)CN(C)c1ccc(/C=C2\C=Cc3ccccc32)cc1	.	.	.	.	.	.	.	.	.	?
COc1ccc(Cn2c(O)c(C=Nc3ccccc3C(=O)O)c3ccccc3c2=O)cc1	-2	4.1µM*	-8	i	-5	3.5µM*	2.5µM*	-14%	2.8µM*	?
CCN(CC)c1ccc(C(NC(=O)C(C)C)c2ccc3cccnc3c2O)cc1 (stereo not drawn)	.	.	.	i	.	.	.	.	.	.
Cc1cc2cc3c(cc2nc1SCC(=O)N1CCOCC1)OCO3	-11	1%	-2	i	22	.	.	.	.	-1%	ELG1 FLuc counter=32%;FLuc enzyme=-10%
COc1ccc2cc3c(N)nn(C(=O)c4cccc(F)c4)c3nc2c1	6	0%	1	i	0	.	.	.	.	.
Cc1nn(-c2ccc(NC(=O)c3ccncc3)cc2)c(C)c1Cl	-4	4.6µM*	8	i	?	14µM*	2.2µM*	-16%	1.6µM*	16µM*
COc1cccc(CN(C)C(=O)C(CCSC)NS(=O)(=O)c2ccc3c(c2)OCCO3)c1OC (stereo not drawn)	-13	4.6µM*	-9	i	?	11µM*	8.9µM*	9%	?	?
CCN1CCCC1CN(Cc1cc2ccc(C)cc2[nH]c1=O)C(=S)Nc1ccc(OC)cc1OC (stereo not drawn)	14	-6%	11	i	-2	.	.	.	.	.
C=C1C(c2ccc(C)cc2)=CCc2cc(C)cc(C)c21	.	.	.	.	.	.	.	.	.	?	ELG1 FLuc counter=181%;FLuc enzyme=5.2µM*
CCCOC(=O)c1ccc(OCC(O)Cn2c(C)nc3ccccc32)cc1 (stereo not drawn)	-22	1.5µM*	-7	i	6	?	1.8µM*	-4%	2µM*	?
COc1c(C)cc(C(O)c2ncc(-c3ccc4ccccc4c3)[nH]2)cc1C (stereo not drawn)	.	.	.	i	.	.	.	.	.	.
O=C(Nc1ccncc1)C1CC1c1ccccc1 (stereo not drawn)	-10	0.15µM*	8	i	?	?	14µM*	-1%	16µM*	-2%	ELG1 FLuc counter=0%;FLuc enzyme=-5%
CCOc1cc(C(=O)N2CC(=O)Nc3ccc(C)cc3C2c2ccccc2)cc(OCC)c1OCC (stereo not drawn)	.	.	.	i	.	.	.	.	.	.
COc1ccc(CCN2C(=O)C3C4C=CC(C3C2=O)C2C(=O)N(CCc3ccc(OC)c(OC)c3)C(=O)C42)cc1OC (stereo not drawn)	?	3.3µM*	-11	i	0	?	6.3µM*	-3%	5µM*	?
O=C(Nc1ccc(N2CCN(C(=O)c3ccco3)CC2)c(Cl)c1)c1cccs1	-6	4.1µM*	-6	i	5	4µM*	13µM*	?	28µM*	25µM*
CN1/C(=C\C(=O)C[n+]2ccc3ccccc3c2)C(C)(C)c2ccccc21	2	1.2µM*	-12	i	-1	?	2µM*	-6%	2.8µM*	?
CC(=O)Nc1cccc(OCC(O)Cn2c(C)nc3ccccc32)c1 (stereo not drawn)	10	?	-8	i	-5	.	.	.	.	.
Cc1cc(N2CCN(C(=O)Oc3ccc([N+](=O)[O-])cc3)CC2)c2ccccc2n1	.	.	.	i	.	.	.	.	.	.
Cc1nc2sc3c(NCc4ccco4)ncnc3c2c2c1COC(C)(C)C2	13	2.6µM*	-2	i	4	3.5µM*	22µM*	?	-11%	?	ELG1 FLuc counter=-7%;FLuc enzyme=-4%
CC(=O)n1cc([C@H]2C=C(C(=O)N3CCN(Cc4ccccc4)CC3)O[C@@H](OCCCCO)C2)c2ccccc21	7	-6%	18	i	-1	.	.	.	.	.
O=c1c2ccccc2c(C=NC2CCN(Cc3ccccc3)CC2)c(O)n1Cc1ccc2c(c1)OCO2	-5	6.5µM*	.	.	-1	.	.	.	.	.
CCc1ccc(NC(=O)Cn2cc(S(=O)(=O)N3CCCC3)c(S(=O)(=O)N3CCCC3)c2)cc1	.	.	.	i	.	.	.	.	.	.
Oc1ccc(Cl)cc1/C=C/c1ccc2cccc(O)c2n1	1	-3%	-4	?	4	.	.	.	.	.
